# Results: PubChem BioAssay (NCATS)
# Results filed as inconclusive are left out. Where a call stands in place of a potency, no number is given. Active and inactive are the calls of the source. Calls come from the whole dose curve; as a rule, active = well fitted inhibition curve with a large enough effect in the repeat runs; inconclusive = weak or mixed curves; inactive = no such curve, though single readings can be large or run the other way.
# Biological target: Cytochrome P450 2C9 (Homo sapiens) (UniProt P11712)
# Sequence (P11712 whole entry, looked up): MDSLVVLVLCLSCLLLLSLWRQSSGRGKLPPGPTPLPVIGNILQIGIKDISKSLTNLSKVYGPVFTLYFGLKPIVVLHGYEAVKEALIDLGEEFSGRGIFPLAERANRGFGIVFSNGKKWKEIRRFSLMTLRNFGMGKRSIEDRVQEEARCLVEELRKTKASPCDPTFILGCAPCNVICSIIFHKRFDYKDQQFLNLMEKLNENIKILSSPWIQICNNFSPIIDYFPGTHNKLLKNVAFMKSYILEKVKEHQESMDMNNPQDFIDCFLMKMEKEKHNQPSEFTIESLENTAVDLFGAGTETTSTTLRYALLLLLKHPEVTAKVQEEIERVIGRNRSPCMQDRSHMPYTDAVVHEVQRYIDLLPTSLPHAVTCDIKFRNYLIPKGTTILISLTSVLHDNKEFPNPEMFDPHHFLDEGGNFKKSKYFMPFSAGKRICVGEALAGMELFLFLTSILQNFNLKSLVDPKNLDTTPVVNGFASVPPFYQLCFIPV
# Test: Cytochrome P450 family 2 subfamily C member 9 (CYP2C9) small molecule antagonists: luciferase biochemical (cell-free) qHTS assay (AID 1645842); note: nearly all actives have a fitted effect of over 55% in size
# Details: P450-Glo CYP2C9 enzyme assay, luciferin luminescence; series mostly up to 57.4 µM
# Method: National Center for Advancing Translational Sciences [NCATS] Assay Overview: Cytochrome P450 (CYP) enzymes are membrane-bound hemeproteins that play a key role in metabolism of drugs and xenobiotics. Assaying the effect of chemicals on CYP isozymes is useful to minimize the adverse drug reactions and toxicities in drug development process. Chemical compounds were tested for their effect on CYP enzyme activities by using P450-Glo (TM) screening systems (Promega Corporation, Madison, WI). These systems provide a luminescent method containing proluciferin substrates and are converted to luciferin products by CYP isozymes. The luciferin products formed are detected with a luciferin detection reagent, and the amount of light produced is proportional to CYP activity. P450-Glo (TM) CYP2C9 screening system (Catalog. No. V9790) was used to detect the compounds that interfere in CYP2C9 activity.
# Assay Protocol Summary: Two ul of enzyme-substrate mix supplemented with 0.4% Bovine Serum Albumin was dispensed into medium binding white/solid 1536-well plates (Greiner Bio-One North America Inc., Monroe, NC) using a Flying Reagent Dispenser (FRD, Aurora Discovery, San Diego, CA). […] The assay plates were incubated at room temperature for 10 min. Then 2 ul of NADPH regeneration solution was added to each well of the assay plates using an FRD and incubated at 37C for 1 h. The reaction was stopped by adding 4 ul of detection reagent using an FRD and after 20 min incubation at room temperature, the luminescence signal was measured using a ViewLux plate reader (Perkin Elmer, Shelton, CT). Data were expressed as relative luminescence units.
# Potency is the fitted concentration of half-maximal effect.
row,Compound,Potency
1,CC(Cc1ccccc1)NCCCCl (stereo not given),inactive
2,c1cc2c(c(N3CCNCC3)c1)OCCO2,inactive
3,COc1ccc2[nH]cc(CCN(C(C)C)C(C)C)c2c1,inactive
4,C[C@H]1C(=O)O[C@@H]2CCN3CC=C(COC(=O)[C@](C)(O)[C@]1(C)O)[C@H]23,inactive
5,C[N+](C)(C)CCOC(=O)C(O)(c1ccccc1)c1ccccc1,inactive
6,CCCOC(=O)Cc1ccc(OCC(=O)N(CC)CC)c(OC)c1,inactive
7,CC(C)C(Br)C(=O)NC(N)=O (stereo not given),inactive
8,CCC(=O)OC1(c2ccccc2)CCN(C)CC1,inactive
9,CCCCC1C(=O)NC(=O)N(C2CCCCC2)C1=O (stereo not given),26.8 µM (active)
10,CC#C[C@]1(O)CC[C@H]2[C@@H]3C[C@H](C)C4=CC(=O)CC[C@]4(C)[C@H]3CC[C@@]21C,17.4 µM (active)
11,Cc1ccc(N=CN(C)C=Nc2ccc(C)cc2C)c(C)c1,inactive
12,CN(C)CCc1c[nH]c2ccccc12,inactive
13,O=c1[nH]c2cc(Cl)ccc2n1C1CCNCC1,inactive
14,CCCN(CCC)CCc1c[nH]c2ccccc12,inactive
15,Nc1ccc(N)cc1,15.5 µM (active)
16,C[C@H](N)[C@H](O)c1ccc(O)c(O)c1,inactive
17,CC1=C2[C@H]3OC(=O)[C@@H](C)[C@@H]3CC[C@@]2(C)C=CC1=O,inactive
18,O=C(O)CCCCCCNC1c2ccccc2CCc2ccccc21,inactive
19,CC(Cc1ccc2c(c1)OCO2)NO (stereo not given),38.6 µM (active)
20,CC[C@]1(O)CC[C@H]2[C@@H]3CCC4=CCCC[C@@H]4[C@H]3CC[C@@]21C,inactive

row,Compound,Potency
1,Cc1nnc2n1-c1sc(CCC(=O)N3CCOCC3)cc1C(c1ccccc1Cl)=NC2,inactive
2,CCN(CC)CCOC(=O)C(C)(c1ccccc1)c1ccccc1,3.89 µM (active)
3,O=C1NCN(c2ccccc2)C12CCN(CCCOc1ccc(F)cc1)CC2,inactive
4,CCCC[N+]1(C)[C@@H]2CC(OC(=O)[C@H](CO)c3ccccc3)C[C@H]1[C@@H]1O[C@@H]12 (stereo not given in full),inactive
5,CCN(CC)C(C)C(=O)c1ccccc1 (stereo not given),inactive
6,CN(C)CCc1c[nH]c2ccc(O)cc12,inactive
7,c1ccc2nc(N3CCNCC3)ccc2c1,inactive
8,CC1COC2(c3ccccc3Cl)c3cc(Cl)ccc3NC(=O)CN12 (stereo not given),24.5 µM (active)
9,Oc1c(Br)cc(Br)cc1Br,inactive
10,CC(C)=C[C@@H]1[C@@H](C(=O)OCc2coc(Cc3ccccc3)c2)C1(C)C,7.76 µM (active)
11,CC1N=C(N)OC1c1ccccc1 (stereo not given),inactive
12,CN(C)C(=O)Oc1cc(OC(=O)N(C)C)cc(C(O)CNC(C)(C)C)c1 (stereo not given),inactive
13,C[C@]12C=CC(=O)C=C1CC[C@@H]1[C@@H]2CC[C@@]2(C)[C@H]1CC[C@]2(C)O,inactive
14,CCOC(=O)NC(C)(C)Cc1ccc(Cl)cc1,15.5 µM (active)
15,Nc1ccccc1C(=O)OCC(O)CO (stereo not given),inactive
16,COc1cc(CC#N)cc(OC)c1OC,inactive
17,CCS(=O)(=O)C(C)(C)S(=O)(=O)CC,inactive
18,CCCCCCCCCCCCOS(=O)(=O)O,inactive
19,Cc1cccc(Cc2cnc[nH]2)c1C,0.123 µM (active)
20,c1ccc2c(c1)Sc1ccccc1N2CC1CN2CCC1CC2 (stereo not given),inactive
